In PubChem BioAssay (NCI):
Compounds without any hit were thinned out: in the full panel of roughly 83,000, 20% have a hit.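 Compound tested at a single concentration for 48 hours in 96-well plates; a percent growth value below 10 was scored as active.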 Unmarked numbers belong to inactive results. Active and inactive are the calls of the source.

test system: UO-31 renal; experiment: NCI-60 one-dose screen, 48 h (100 = growth as untreated, 0 = no growth, -100 = all killed); conditions: 10 µM unless noted

Structure (SMILES) | growth
COc1ccc2[nH]cc(-c3csc4nc(-c5ccccc5)cn34)c2c1 | 33.2%
COc1cc(Cn2cc3c(c2)-c2onc(CN4CCCC4)c2CC3)cc(OC)c1OC | 78.1%
COC(=O)/C=C/c1c(C2(C)NC(=O)c3ccccc3N2)c(=O)oc2ccc(Cl)cc12 (centres undefined) | 67.8%
Cc1ccc2c(c1)Oc1nc(N)c(C#N)c(N)c1C2Sc1ccc(F)cc1 (centres undefined) | -98.2% (active)
COc1ccc(Cn2cc3c(c2-c2cc(OC)c(OC)c(OC)c2)CCc2c(CN4CCCC4)noc2-3)cc1 | 35.9%
COc1ccc(Cn2cc3c(c2-c2cc(OC)c(OC)c(OC)c2)CCc2c(CN4CCOCC4)noc2-3)cc1 | 39.5%
CCNC(=O)N1CCc2cc(OC)c(OCCc3ccc(OC)cc3)cc2C1c1ccc([N+](=O)[O-])cc1C (centres undefined) | 29.3%
COc1ccc([C@@H]2[C@@H](O)C(=O)N2c2cc(OC)c(OC)c(OC)c2)cc1F | 30.1%
Cc1ccc(-c2nnc(SCc3ccc(O)c4ncccc34)n2-c2ccccc2)cc1 | -12.8% (active)
COc1cc2oc(-c3cccc(C(=O)N[C@@H](CC(C)C)C(=O)OC(C)(C)C)c3)cc(=O)c2c(OC)c1OC | 39.6%
Cc1ccc(S(=O)(=O)N(CC[C@@H]2C[C@H]2c2cc3ccccc3o2)S(=O)(=O)c2ccc(C)cc2)cc1 | 80%
Brc1ccccc1/C=N/Nc1nc(N/N=C/c2ccccc2Br)nc(N2CCOCC2)n1 | 78.6%
CC1=NC2=NC(=O)/C(=C3/N=C(C)C=C(c4ccccc4)N3N)NN2C(c2ccccc2)=C1 | 78.6%
CN(C)CCN(C)c1ccc2ncc(C#Cc3cncc(C(=O)Nc4ccc(CN5CCN(C)CC5)c(C(F)(F)F)c4)c3)n2n1 | 68.7%
NC(N)=Nc1ccc(Oc2cccc(Nc3ccc(Br)c(C(F)(F)F)c3)c2)cn1 | 38.6%
COc1cc(Cn2cc3c(c2)-c2onc(CN4CCOCC4)c2CC3)cc(OC)c1OC | 78.7%
Cc1cc(-c2ccc(Cl)cc2)n(Cc2nnc(SCC(=O)Nc3ccc(S(N)(=O)=O)cc3)n2-c2ccc([N+](=O)[O-])cc2)n1 | 64%

Structure (SMILES) | growth
COc1ccc(C(=O)CSc2nc3c(c(Nc4ccc(S(N)(=O)=O)cc4)n2)CCCC3)cc1 | 81.1%
CCn1c(SCC(=O)Nc2cccc(C(=O)/C=C/c3cc(OC)c(OC)c(OC)c3)c2)nc2ccccc2c1=O | 37.5%
Nc1ncc(-c2ccc(NS(=O)(=O)c3ccc(Cl)c(Cl)c3)cc2)[nH]1 | 76.3%
Cc1nn(-c2ccccc2)c2ncnc(N/N=C/c3ccccc3O)c12 | -25.8% (active)
COc1cc(-c2nnc(SCc3ccc(O)c4ncccc34)n2-c2ccccc2)cc(OC)c1OC | -30.2% (active)
Oc1ccc(CSc2nnc(-c3ccc(Cl)cc3)n2-c2ccccc2)c2cccnc12 | 0.657% (active)
CCc1ccc(SC2c3ccc(N(CC)CC)cc3Oc3nc(N)c(C#N)c(N)c32)cc1 (centres undefined) | -98.8% (active)
CS(=O)(=O)Nc1cc(-c2ccc3ncc(C#N)c(NCc4ccccc4O)c3c2)cnc1Cl | 3.5% (active)
NS(=O)(=O)c1ccc(Nc2cc(-c3ccccc3)nc(SCC(=O)c3ccccc3)n2)cc1 | 86%
c1ccc(C(c2nc3ncncc3[nH]2)N2CSc3nc4ccccc4n3C2)cc1 (centres undefined) | 82.7%
COCCNc1ccc2ncc(C#Cc3cncc(C(=O)Nc4ccc(CN5CCN(C)CC5)c(C(F)(F)F)c4)c3)n2n1 | -40% (active)
O=c1c2ccccc2nc(COc2ccccc2)n1NS(=O)(=O)c1ccc(Cl)cc1 | 62.7%
NC(N)=Nc1ccc(Oc2cccc(Nc3ccc(Cl)c(C(F)(F)F)c3)c2)cn1 | 43.3%
O=C1CC(=O)N2CSCN(C(c3ccccc3)c3nc4ncncc4[nH]3)C2=N1 (centres undefined) | 79.6%
COc1cc(/C=N/NC(=O)c2cn(C3CC3)c3c(OC)c(N4CC5CCCNC5C4)c(F)cc3c2=O)ccc1O (centres undefined) | 81.1%
C[C@H](CCC(=O)NCc1ccc(C(=O)Nc2ccccc2N)cc1)[C@H]1CC[C@H]2[C@@H]3[C@@H](O)C[C@@H]4C[C@H](O)CC[C@]4(C)[C@H]3CC[C@]12C | 56.7%
N#Cc1cn(Cc2ccc(Cl)cc2Cl)c(C(=O)c2ccc(Br)cc2)c1N | 81.6%
